The record followed here is PubChem BioAssay (NCATS).

Assay [1] has as its target Rap guanine nucleotide exchange factor 3 (Homo sapiens) (UniProt O95398). The assay is described as follows: Confirmatory qHTS for agonist of cAMP-regulated guanine nucleotide exchange factor 3 (EPAC1) (AID 1645881;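 note: EPAC1 catalysed release of BODIPY-GDP from Rap1B seen as fluorescence loss; 100% = effect of cAMP agonist control; nearly all actives have a fitted effect of over 75% in size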). (In general: Quantitative high-throughput screening tests each substance at several concentrations.)
Assay [2] deals with Rap guanine nucleotide exchange factor 4 (Homo sapiens) (UniProt Q8WZA2). The assay is described as follows: Confirmatory qHTS for agonist of cAMP-regulated guanine nucleotide exchange factor 4 (EPAC2) (AID 1645884).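 Note: nucleotide exchange releases bodipy-GDP from Rap1 and this lowers its fluorescence; % is set by controls: 0 for no effect and ±100 for the full control effect; nearly all actives have a fitted effect of over 65% in size.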
Assay [3] has the same target. The assay is described as follows: Confirmatory qHTS for antagonist of cAMP-regulated guanine nucleotide exchange factor 4 (EPAC2) (AID 1645885). For activity change, negative = inhibition: % is set by controls: 0 for no effect and ±100 for the full control effect. Note: nearly all actives have a fitted effect of over 25% in size. Note: potency is the fitted concentration of half-maximal effect.
In assay [4] the target is Rap guanine nucleotide exchange factor 3 (Homo sapiens) (UniProt O95398). The assay is described as follows: Counterscreen qHTS for antagonist of cAMP-regulated guanine nucleotide exchange factor 3 (EPAC1) (AID 1645888).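 Note: fluorescence loss as bound BODIPY-GDP is released from Rap1B; % of control where 0% means no effect.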 In outline:
(§1)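 Rap1B–BODIPY-GDP (250 nM) with 50 uM GDP; compounds pin-transferred to 9.74 nM–152 uM final (activator) or from 7.32 nM upwards (inhibitor). Fluorescence Ex/Em 480/540 nm read at 5 and 30 min, then after adding cAMP or buffer, at room temperature.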

The target is the same in assay [5]. The assay is described as follows: Counterscreen qHTS for agonist of cAMP-regulated guanine nucleotide exchange factor 3 (EPAC1) (AID 1645889). For activation: % of control where 0% means no effect. Note: nearly all actives have a fitted effect of over 40% in size. Note: potency is the fitted concentration of half-maximal effect. In outline:
as §1
Background: The purpose of a counterscreen is to sort out artefacts and off-target activity.

Records with an inconclusive call do not appear. A number with no mark means an inactive call. Calls of active or inactive are those of the source. Calls come from the whole dose curve; as a rule, active = well fitted curve in the direction sought with a large enough effect; inconclusive = small, poorly fitted or top-dose-only effect, or another doubt; inactive = no such curve, though single readings can be large; an effect the other way counts as inactive or inconclusive.

Chain of Rap guanine nucleotide exchange factor 3 (Homo sapiens) (O95398 whole entry, looked up): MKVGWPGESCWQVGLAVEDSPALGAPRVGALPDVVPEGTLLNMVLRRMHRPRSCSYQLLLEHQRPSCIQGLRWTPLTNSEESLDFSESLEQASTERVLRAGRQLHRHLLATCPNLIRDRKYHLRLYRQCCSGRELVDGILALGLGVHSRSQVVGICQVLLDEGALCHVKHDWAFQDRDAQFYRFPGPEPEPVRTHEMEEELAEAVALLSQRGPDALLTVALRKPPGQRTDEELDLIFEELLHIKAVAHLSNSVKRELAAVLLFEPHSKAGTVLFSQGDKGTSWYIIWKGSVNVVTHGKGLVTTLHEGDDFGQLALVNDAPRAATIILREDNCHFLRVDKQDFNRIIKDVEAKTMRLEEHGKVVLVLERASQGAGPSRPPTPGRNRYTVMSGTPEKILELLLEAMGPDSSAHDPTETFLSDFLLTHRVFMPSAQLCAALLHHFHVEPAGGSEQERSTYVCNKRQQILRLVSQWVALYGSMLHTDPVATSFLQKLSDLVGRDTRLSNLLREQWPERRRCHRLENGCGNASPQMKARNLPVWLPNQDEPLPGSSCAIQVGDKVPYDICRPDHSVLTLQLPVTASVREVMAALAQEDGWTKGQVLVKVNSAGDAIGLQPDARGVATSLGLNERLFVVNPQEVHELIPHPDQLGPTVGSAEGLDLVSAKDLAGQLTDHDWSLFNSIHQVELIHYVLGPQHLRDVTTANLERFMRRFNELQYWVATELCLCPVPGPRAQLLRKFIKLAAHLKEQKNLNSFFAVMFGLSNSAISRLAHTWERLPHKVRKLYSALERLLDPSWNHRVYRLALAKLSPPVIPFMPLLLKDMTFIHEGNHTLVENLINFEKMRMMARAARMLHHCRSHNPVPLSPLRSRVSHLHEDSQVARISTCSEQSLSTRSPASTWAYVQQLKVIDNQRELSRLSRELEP
Chain of Rap guanine nucleotide exchange factor 4 (Homo sapiens) (Q8WZA2 whole entry, looked up): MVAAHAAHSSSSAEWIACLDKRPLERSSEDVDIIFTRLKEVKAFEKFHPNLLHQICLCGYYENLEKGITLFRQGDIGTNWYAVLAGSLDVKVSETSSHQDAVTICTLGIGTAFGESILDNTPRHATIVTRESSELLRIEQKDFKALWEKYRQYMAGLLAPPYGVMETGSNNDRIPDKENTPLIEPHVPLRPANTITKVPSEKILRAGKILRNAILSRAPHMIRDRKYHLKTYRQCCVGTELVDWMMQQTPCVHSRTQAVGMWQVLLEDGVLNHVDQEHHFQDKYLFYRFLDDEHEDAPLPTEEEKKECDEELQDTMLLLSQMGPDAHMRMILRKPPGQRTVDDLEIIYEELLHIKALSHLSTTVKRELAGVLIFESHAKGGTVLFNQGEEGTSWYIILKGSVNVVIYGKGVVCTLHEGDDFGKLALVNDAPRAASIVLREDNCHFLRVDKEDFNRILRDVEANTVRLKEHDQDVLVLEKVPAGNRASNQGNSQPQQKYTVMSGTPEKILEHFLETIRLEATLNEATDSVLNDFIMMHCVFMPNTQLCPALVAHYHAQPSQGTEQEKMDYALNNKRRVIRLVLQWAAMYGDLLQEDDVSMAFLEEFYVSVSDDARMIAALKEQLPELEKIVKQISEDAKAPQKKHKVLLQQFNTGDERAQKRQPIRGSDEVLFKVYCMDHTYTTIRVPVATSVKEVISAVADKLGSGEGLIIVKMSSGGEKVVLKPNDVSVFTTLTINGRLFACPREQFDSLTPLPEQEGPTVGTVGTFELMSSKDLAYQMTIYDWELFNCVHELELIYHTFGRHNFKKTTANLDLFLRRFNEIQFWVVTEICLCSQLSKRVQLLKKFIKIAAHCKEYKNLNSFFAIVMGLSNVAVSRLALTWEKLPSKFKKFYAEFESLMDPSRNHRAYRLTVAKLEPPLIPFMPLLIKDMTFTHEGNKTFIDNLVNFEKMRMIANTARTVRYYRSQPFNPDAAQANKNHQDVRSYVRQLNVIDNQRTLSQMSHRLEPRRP

As for `O=C(O)CN1C(=O)/C(=C\c2cc([N+](=O)[O-])ccc2OCc2ccccc2Cl)SC1=S`, the Potency result in assay [1] and in assay [3] was “inactive” in each case. The activation in assay [2] is 2.47% [at 17.1 µM, percent relative to cAMP agonist control]; in assay [5] it was 29.5% [at 30.8 µM]. Besides, the activity change, negative = inhibition in assay [4] was -20.4% [at 30.8 µM].
For `Cc1cc2ccccc2n1CCNC(=O)C1CCCCC1`, the Potency result in assay [1], in assay [2], in assay [4] and in assay [5] was “inactive” each time. Moreover, the Potency in assay [3] is 95.3 µM (active).
Take `Cc1ccc2oc(=O)n(CCOc3ccccc3C)c2c1`: the Potency result in assay [1] and in assay [3] was “inactive” each time. Further, the activation in assay [2] was 11.2% [at 17.1 µM, percent relative to cAMP agonist control]; in assay [5], 15.6% [at 30.8 µM]. Also, the activity change, negative = inhibition in assay [4] was -6.86% [at 30.8 µM].
For `CCOC(=O)C1Nc2ccc(C(F)(F)F)cc2C2C=CCC12` (stereo not given), the Potency entry in assay [1] and in assay [3] was “inactive” in each case. For the same compound, the activation is 1.4% [at 17.1 µM, percent relative to cAMP agonist control] in assay [2] and 11.6% [at 30.8 µM] in assay [5]. The activity change, negative = inhibition in assay [4] was -11.7% [at 30.8 µM].
Regarding `CCOc1cccc(C(=O)Nc2ccc3oc(Cc4ccc(Cl)cc4)nc3c2)c1`, the Potency entry in assay [1] and in assay [3] was “inactive” in each case. Moreover, the activation in assay [2] is 0% [at 17.1 µM, percent relative to cAMP agonist control]; in assay [5], 18.7% [at 30.8 µM]. For the same compound, in assay [4], the activity change, negative = inhibition was -8.02% [at 30.8 µM].
As to `O=C(C1CC1)N1CCCC(c2ccc(Cl)cc2)=N1`, the Potency result in assay [1] and in assay [3] was “inactive” throughout. For the same compound, the activation in assay [2] is -19.8% [at 17.1 µM, percent relative to cAMP agonist control]; in assay [5], -0.772% [at 30.8 µM]. The activity change, negative = inhibition in assay [4] was -19% [at 30.8 µM].
`Cn1c(COc2ccccc2C(C)(C)C)nc2ccccc21`: the Potency result in assay [1], in assay [2], in assay [3] and in assay [4] was “inactive” throughout. Also, the Potency in assay [5] was 15.8 µM (active).
`COc1ccccc1N(CC(=O)Nc1cc(C)on1)S(=O)(=O)c1ccc(Cl)cc1`: the Potency result in assay [1] and in assay [3] was “inactive” throughout. The activation in assay [2] was 2.18% [at 17.1 µM, percent relative to cAMP agonist control]; in assay [5], 29.1% [at 30.8 µM]. The activity change, negative = inhibition in assay [4] is -8.9% [at 30.8 µM].
Turning to `CCOc1cc(/C=C/C(=O)OCC(=O)NCc2ccco2)cc(Cl)c1OC`, the Potency result in assay [1], in assay [2], in assay [3], in assay [4] and in assay [5] was “inactive” throughout.
For `COc1ccccc1C(CCN(Cc1ccccc1)C(C)=O)c1ccco1` (stereo not given), the Potency result in assay [1] and in assay [3] was “inactive” in each case. Moreover, the activation is 8.17% [at 17.1 µM, percent relative to cAMP agonist control] in assay [2] and 10.4% [at 30.8 µM] in assay [5]. Besides, the activity change, negative = inhibition in assay [4] was -15.7% [at 30.8 µM].
Take `Cc1ccccc1CN(C)CC(=O)Nc1c(C)cccc1C(C)C`: the Potency entry in assay [1] and in assay [3] was “inactive” each time. Moreover, the activation in assay [2] is 7.02% [at 17.1 µM, percent relative to cAMP agonist control]; in assay [5], -4.69% [at 30.8 µM]. Further, the activity change, negative = inhibition in assay [4] is -6.66% [at 30.8 µM].
On to `O=c1cc(CSc2nc3ccccc3c(=O)[nH]2)c2ccc(O)cc2o1`, for which the Potency result in assay [1], in assay [2], in assay [3], in assay [4] and in assay [5] was “inactive” each time.
As to `O=C(O)CCn1cc(/C=C\C(=O)c2ccc(Cl)cc2)c(-c2cccc(Br)c2)n1`, the Potency result in assay [1] and in assay [3] was “inactive” in each case. Besides, the activation in assay [2] is 4.02% [at 17.1 µM, percent relative to cAMP agonist control]; in assay [5], 15.3% [at 30.8 µM]. For the same compound, in assay [4], the activity change, negative = inhibition was 0.257% [at 30.8 µM].
Consider `O=C(O)C(Cc1ccccc1)N1C(=O)/C(=C/c2cccs2)SC1=S` (stereo not given), for which the Potency entry in assay [1], in assay [2], in assay [4] and in assay [5] was “inactive” in each case. In assay [3], the Potency is 75.7 µM (active).
Consider `CN1CCN(C(=O)c2ccc(COc3ccc(C(C)(C)C)cc3)o2)CC1`, for which the Potency result in assay [1] and in assay [3] was “inactive” in each case. Also, the activation in assay [2] is 8.37% [at 17.1 µM, percent relative to cAMP agonist control]; in assay [5], 9.82% [at 30.8 µM]. For the same compound, the activity change, negative = inhibition in assay [4] is 8.52% [at 30.8 µM].
Take `CC(C)(C)n1nc(Cc2cccc3ccccc23)c(C#N)c1N`: the Potency result in assay [1], in assay [2], in assay [3], in assay [4] and in assay [5] was “inactive” in each case.
As for `CCOC(=O)N(C)c1c(CC)nc2c(OCc3ccc(C(F)(F)F)cc3)cccn12`, the Potency entry in assay [1], in assay [2], in assay [3], in assay [4] and in assay [5] was “inactive” in each case.
